Measured values as given in the antibiotic and cytotoxicity screens of Wong et al. (2023).
The whole screen tested about 39,000 compounds, of which about 500 (1.3%) were called active. The entries come from a sample that favours actives as a whole.

What follows are molecules tested on S. aureus RN4220 (assay: growth inhibition call (relative growth <= 0.2)). Settings: 50 µM.
In the case of `CN1C(=O)c2cc(NC(=O)C3CCC3)ccc2OC[C@H]2O[C@H](CC(=O)NCCc3ccncc3)CC[C@H]21`, the growth inhibition call is reported as “inactive”. With `C[C@H](N)C(=O)NCC(=O)N[C@H]1CSSC[C@@H](C(=O)O)NC(=O)[C@H](CO)NC(=O)[C@H]([C@@H](C)O)NC(=O)[C@H](Cc2ccccc2)NC(=O)[C@H]([C@@H](C)O)NC(=O)[C@H](CCCCN)NC(=O)[C@H](Cc2c[nH]c3ccccc23)NC(=O)[C@H](Cc2ccccc2)NC(=O)[C@H](Cc2ccccc2)NC(=O)[C@H](CC(N)=O)NC(=O)[C@H](CCCCN)NC1=O` the growth inhibition call was “inactive”. `C[C@@H]1CCCCO[C@H](CN(C)Cc2ccc(Cl)c(Cl)c2)[C@H](C)CN([C@@H](C)CO)C(=O)c2cc(NC(=O)Nc3ccc4c(c3)OCO4)ccc2O1` was tested, and the growth inhibition call was “inactive”. `CO[C@H]1/C=C\O[C@@]2(C)Oc3c(C)c(O)c4c(O)c(c(/C=N/N=C/N5CCCCC5)c(O)c4c3C2=O)NC(=O)/C(C)=C\C=C/[C@H](C)[C@H](O)[C@@H](C)[C@@H](O)[C@@H](C)[C@H](OC(C)=O)[C@@H]1C` was tested, and the growth inhibition call was “active”. With `CCN(CC)S(=O)(=O)c1ccc(C(=O)O)cc1` the growth inhibition call was “inactive”. `O=C(O)[C@H](O)c1ccccc1` was tested, and the growth inhibition call was “inactive”. With `O=C(N[C@H](c1ccc(Cl)cc1)c1ccsc1)C1CCN(Cc2ccc(Oc3ccccc3)cc2)CC1` the growth inhibition call was “inactive”. `O=C(NO)c1cccc(C(=O)N/N=C/c2cc(I)cc(I)c2O)c1` was tested, and the growth inhibition call was “inactive”. With `COc1ccc(S(=O)(=O)N(C)C[C@@H]2Oc3cc(C4=CCCC4)ccc3S(=O)(=O)N([C@@H](C)CO)C[C@H]2C)cc1` the growth inhibition call was “inactive”. For `CO[C@H](CN(C)S(=O)(=O)c1cn(C)cn1)[C@H](C)CN(C(=O)Nc1ccc(C(F)(F)F)cc1)[C@H](C)CO`, the growth inhibition call was “active”. `Cn1c(=O)c2c(nc(SCSc3nc4c(c(=O)n(C)c(=O)n4C)n3C)n2C)n(C)c1=O` was tested, and the growth inhibition call was “inactive”. In the case of `CC1(C)SC2C(NC(=O)C(C(=O)[O-])c3ccccc3)C(=O)N2C1C(=O)[O-].[Na+].[Na+]` (stereo not given), the growth inhibition call is reported as “active”. For `C[C@@H]1CCCCO[C@H](CN(C)CC2CC2)[C@H](C)CN([C@@H](C)CO)C(=O)c2cc(NC(=O)Nc3ccc(C(F)(F)F)cc3)ccc2O1`, the growth inhibition call was “active”. `CO[C@H]1C[C@@H](O[C@@H]2/C(C)=C/C[C@@H]3C[C@@H](C[C@]4(CC[C@H](C)[C@@H](C5CCCCC5)O4)O3)OC(=O)[C@@H]3C=C(C)/C(=N/O)[C@H]4OC/C(=C\C=C\[C@@H]2C)[C@]43O)O[C@@H](C)[C@@H]1O` was tested, and the growth inhibition call was “inactive”. `Cc1ccc(S(=O)(=O)N(C)C[C@@H]2Oc3ccc(NS(=O)(=O)c4ccc(F)cc4)cc3CC(=O)N([C@H](C)CO)C[C@@H]2C)cc1` was tested, and the growth inhibition call was “inactive”. `Cc1cc(=O)n2nc(CC(=O)NCCCn3c(C)cccc3=O)nc2[nH]1` was tested, and the growth inhibition call was “inactive”. `CC(=O)OC[C@H]1O[C@H](n2ccc(=O)[nH]c2=O)[C@@H](OC(C)=O)[C@@H]1OC(C)=O` was tested, and the growth inhibition call was “inactive”. For `C[C@@H]1CN([C@H](C)CO)C(=O)c2c(c3ccccc3n2C)-c2ccccc2CO[C@@H]1CN(C)Cc1ccc(C(=O)O)cc1`, the growth inhibition call was “inactive”. For `COc1cccc2c1C(=O)c1c(O)c3c(c(O)c1C2=O)C[C@@](O)(C(=O)CO)C[C@@H]3O[C@H]1C[C@H](N)[C@H](O)[C@H](C)O1`, the growth inhibition call was “active”. For `CN1CC2(CCN(C(=O)[C@H]3CCC(=O)N3)CC2)COc2ccccc2S1(=O)=O`, the growth inhibition call was “inactive”. In the case of `CO[C@@H]1CN(C)C(=O)c2ccc(NC(=O)C3CC3)cc2OC[C@H](C)N(C(=O)CN2CCOCC2)C[C@H]1C`, the growth inhibition call is reported as “inactive”. With `COc1ccc(S(=O)(=O)Nc2ccc3c(c2)CC(=O)N([C@@H](C)CO)C[C@H](C)[C@@H](CN(C)S(C)(=O)=O)O3)cc1` the growth inhibition call was “inactive”. For `CCC1OC(=O)CC(O)C(C)C(OC2OC(C)C(O)C(N(C)C)C2O)C(CCN2CC(C)CC(C)C2)CC(C)C(=O)C=CC(C)=CC1COC1OC(C)C(O)C(OC)C1OC` (stereo not given), the growth inhibition call was “active”. For `NCC1OC(OC2C(N)CC(N)C(OC3OC(CO)C(O)C(N)C3O)C2O)C(N)C(O)C1O.O=S(=O)(O)O` (stereo not given), the growth inhibition call was “active”. For `COc1ccc(S(=O)(=O)N(C)C[C@@H]2Oc3cc(C4=CCCC4)ccc3S(=O)(=O)N([C@@H](C)CO)C[C@@H]2C)cc1`, the growth inhibition call was “inactive”. `CO/N=C(\C(=O)N[C@@H]1C(=O)N2C(C(=O)O)=C(CSC(=O)c3ccco3)CS[C@H]12)c1csc(N)n1` was tested, and the growth inhibition call was “active”. With `COc1ccc(C2=N[C@@H](c3ccc(Cl)cc3)[C@@H](c3ccc(Cl)cc3)N2C(=O)N2CCNC(=O)C2)c(OC(C)C)c1` the growth inhibition call was “active”. For `C[C@H]1CN([C@@H](C)CO)C(=O)c2c(c3ccccc3n2C)-c2ccccc2CO[C@H]1CN(C)C(=O)Nc1cccc(F)c1`, the growth inhibition call was “inactive”. In the case of `CCCNC(=O)N1C[C@H](O)COC[C@@H]2O[C@H](CC(=O)N3CCN(C)CC3)CC[C@H]21`, the growth inhibition call is reported as “inactive”. With `NCc1nc(CCc2ccccc2)cs1` the growth inhibition call was “inactive”. With `CN(C(=O)CN(CCO)CC(=O)N(C)C(C)(C)Cc1ccccc1)C(C)(C)Cc1ccccc1` the growth inhibition call was “active”. For `C[C@@H]1CCCCO[C@H](CN(C)Cc2ccc(C(F)(F)F)cc2)[C@H](C)CN([C@@H](C)CO)C(=O)c2cc(N(C)C)ccc2O1`, the growth inhibition call was “inactive”. For `Cc1noc(C)c1NC(=O)Nc1ccc2c(c1)C(=O)N([C@H](C)CO)C[C@H](C)[C@H](CN(C)C(=O)Nc1ccc(C(F)(F)F)cc1)O2`, the growth inhibition call was “active”. For `C[C@H](CO)N1C[C@H](C)[C@H](CN(C)S(=O)(=O)c2ccccc2)OCCCC[C@H](C)Oc2ccc(NS(=O)(=O)c3cn(C)cn3)cc2C1=O`, the growth inhibition call was “inactive”. With `CC1CC2C(C(O)CC3(C)C2CCC3(O)C(=O)COC(=O)CCC(=O)[O-])C2(C)C=CC(=O)C=C12.[Na+]` (stereo not given) the growth inhibition call was “inactive”. In the case of `CC(C)(O/N=C(\C(=O)N[C@@H]1C(=O)N2C(C(=O)O)=C(C[N+]3(CCNC(=O)c4ccc(O)c(O)c4Cl)CCCC3)CS[C@H]12)c1csc(N)n1)C(=O)O`, the growth inhibition call is reported as “inactive”. `Brc1ccc2nc(N3CCCN(Cc4ccccc4)CC3)nc(NC3CCN(Cc4ccccc4)CC3)c2c1` was tested, and the growth inhibition call was “active”. `Cc1noc(C)c1S(=O)(=O)Nc1ccc2c(c1)C(=O)N([C@@H](C)CO)C[C@H](C)[C@@H](CN(C)C(=O)Nc1ccc3c(c1)OCO3)O2` was tested, and the growth inhibition call was “inactive”. In the case of `O=C(CN1CCOCC1)NCC[C@H]1CC[C@@H](NC(=O)c2ccccc2F)[C@H](CO)O1`, the growth inhibition call is reported as “inactive”. In the case of `Cc1noc(C)c1NC(=O)Nc1cccc2c1O[C@H](CN(C)C(=O)Nc1ccc(C(F)(F)F)cc1)[C@H](C)CN([C@H](C)CO)C2=O`, the growth inhibition call is reported as “inactive”. For `C[C@@H]1CN([C@@H](C)CO)C(=O)c2cc(NS(=O)(=O)c3ccccc3)ccc2O[C@H]1CN(C)S(=O)(=O)c1cccs1`, the growth inhibition call was “inactive”. In the case of `COc1ccc(S(=O)(=O)N(C)C[C@H]2OCCCC[C@@H](C)Oc3ccc(NC(=O)Nc4ccc(F)cc4)cc3C(=O)N([C@@H](C)CO)C[C@H]2C)cc1`, the growth inhibition call is reported as “inactive”. With `C[C@@H]1CCCCO[C@@H](CN(C)CC2CCCCC2)[C@H](C)CN([C@@H](C)CO)C(=O)c2cc(NS(=O)(=O)c3cccs3)ccc2O1` the growth inhibition call was “inactive”. For `C[C@@H]1CCCCO[C@@H](CN(C)Cc2ccccc2)[C@@H](C)CN([C@@H](C)CO)C(=O)c2cc(NS(=O)(=O)c3ccc(F)cc3)ccc2O1`, the growth inhibition call was “inactive”. `Cc1ccccc1S(=O)(=O)N1[C@@H]2c3cccc(=O)n3C[C@H]1[C@H](CO)[C@H]2C(=O)N1CCOCC1` was tested, and the growth inhibition call was “inactive”. With `Cn1c(=O)c2cc(S(=O)(=O)NCCC(=O)NC3CCCC3)ccc2n(C)c1=O` the growth inhibition call was “inactive”. `CCNC(=O)C[C@@H]1CC[C@H]2[C@@H](COC[C@H](O)CN2C(=O)Nc2c(C)noc2C)O1` was tested, and the growth inhibition call was “inactive”. `Cc1cc(C(=O)Nc2cccc3c2O[C@@H](CN(C)C(=O)NC(C)C)[C@H](C)CN([C@@H](C)CO)C3=O)n(C)n1` was tested, and the growth inhibition call was “inactive”. With `CCCN(C)C[C@H]1OCCCC[C@H](C)Oc2ccc(NC(=O)CCC(F)(F)F)cc2C(=O)N([C@H](C)CO)C[C@@H]1C` the growth inhibition call was “inactive”. In the case of `NCCCCCNC(=O)[C@@H]1C[C@@H]2C(=O)N[C@@H](CCCCN)C(=O)N2[C@@H]1c1cccc(OCCO)c1`, the growth inhibition call is reported as “inactive”. With `C[C@@H]1CN([C@@H](C)CO)C(=O)c2cc(NS(=O)(=O)c3ccc(F)cc3)ccc2O[C@H]1CN(C)C(=O)Nc1ccc(C(F)(F)F)cc1` the growth inhibition call was “inactive”. In the case of `C[C@@H]1CN([C@@H](C)CO)C(=O)c2cc(NC(=O)Nc3ccc(C(F)(F)F)cc3)ccc2O[C@@H]1CN(C)Cc1ccc2c(c1)OCO2`, the growth inhibition call is reported as “inactive”. With `CC(C)(C)c1ccc(OC[C@@H](O)CN)cc1` the growth inhibition call was “active”. `CN(C)C1CCN(C(=O)c2cnc(-c3noc4cc(-c5cccc(C(F)(F)F)c5)ccc34)s2)CC1` was tested, and the growth inhibition call was “inactive”. For `c1ccc(Nc2nc3c(ccc4ccccc43)s2)cc1`, the growth inhibition call was “inactive”. With `C[C@@H]1CCCCO[C@@H](CN(C)S(=O)(=O)c2ccc(F)cc2)[C@H](C)CN([C@@H](C)CO)C(=O)c2cc(NC(=O)CCC(F)(F)F)ccc2O1` the growth inhibition call was “inactive”. With `C[C@H](CO)N1C[C@H](C)[C@H](CN(C)C(=O)Nc2ccc(C(F)(F)F)cc2)OCc2cnnn2CCCC1=O` the growth inhibition call was “inactive”. In the case of `COc1ccc(C[C@@H](N)C(=O)N[C@@H]2[C@@H](O)[C@@H](n3cnc4c(N(C)C)ncnc43)O[C@@H]2CO)cc1`, the growth inhibition call is reported as “active”. For `O=C1O[C@H](c2ccccc2)[C@H](c2ccccc2)N2[C@H]1[C@@H](C(=O)O)[C@]1(C(=O)Nc3ccc(C#CC4=CCCCC4)cc31)[C@H]2c1ccccc1OCCO`, the growth inhibition call was “active”. For `CCCSc1nc(N[C@@H]2C[C@H]2c2ccc(F)c(F)c2)c2nnn([C@@H]3C[C@H](OCCO)[C@@H](O)[C@H]3O)c2n1`, the growth inhibition call was “active”. `NCc1nnnn1-c1ccccc1` was tested, and the growth inhibition call was “inactive”. `CCCNC(=O)N1[C@@H]2c3cccc(=O)n3C[C@H]1[C@H](CO)[C@H]2C(=O)NCC(F)(F)F` was tested, and the growth inhibition call was “inactive”. `C[C@@H]1CN([C@H](C)CO)C(=O)CCCn2cc(nn2)CO[C@H]1CN(C)C(=O)c1ccc(N2CCN(C)CC2)cc1` was tested, and the growth inhibition call was “inactive”. In the case of `O=C(OCc1ccccc1)c1cccnc1`, the growth inhibition call is reported as “inactive”. For `C[C@H]1COc2c(C3(N)CC3)c(F)cc3c(=O)c(C(=O)O)cn1c23`, the growth inhibition call was “active”. For `Cc1cccc(OC[C@@H](O)CN)c1`, the growth inhibition call was “inactive”. `C[C@H](CO)N1C[C@H](C)[C@H](CN(C)C(=O)Nc2ccccc2)OCCCC[C@H](C)Oc2ccc(NC(=O)Nc3ccc(F)cc3)cc2C1=O` was tested, and the growth inhibition call was “inactive”. In the case of `Cc1noc(C)c1S(=O)(=O)N(C)C[C@H]1Oc2ccc(NS(=O)(=O)c3ccccc3)cc2CC(=O)N([C@H](C)CO)C[C@@H]1C`, the growth inhibition call is reported as “inactive”. For `COC(=O)N/N=C/c1c[n+]([O-])c2ccccc2[n+]1[O-]`, the growth inhibition call was “inactive”. With `C[C@H]1CCCCO[C@@H](CN(C)C(=O)Nc2ccccc2)[C@@H](C)CN([C@@H](C)CO)C(=O)c2cc(NC(=O)c3ccccc3)ccc2O1` the growth inhibition call was “inactive”. For `O=C(C[C@@H]1CC[C@H](NC(=O)CN2CCOCC2)[C@@H](CO)O1)NCCc1ccccc1`, the growth inhibition call was “inactive”. In the case of `c1n[nH]nc1SSc1cn[nH]n1`, the growth inhibition call is reported as “active”. For `C[N+]1(C)C[C@H](O)[C@H](C(=O)O)C1`, the growth inhibition call was “inactive”. For `O=C(Nc1ccc(Cl)cc1C(=O)c1ccc(Cl)cc1)c1cc(Br)ccc1NS(=O)(=O)c1ccc(Cl)cc1`, the growth inhibition call was “inactive”. For `C[C@@H]1CN([C@H](C)CO)C(=O)c2ccccc2-c2ccccc2CO[C@@H]1CN(C)Cc1ccccc1C(F)(F)F`, the growth inhibition call was “inactive”.
